Experimental data reported in PubChem BioAssay AID624330 (Southern Research Specialized Biocontainment Screening …, 2012).
About 2,100 (0.62%) of roughly 340,000 compounds were called active.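 How the source made its calls: active means first-screen hits whose inhibition reached a set limit at any dose in the follow-up dose series; inconclusive means inhibition above the set first-screen limit but never retested; inactive means the rest.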 The list is a sample of the results. Results with a measured potency or affinity are listed apart.

target: Rac GTPase-activating protein 1 (Homo sapiens) (UniProt Q9H0H5); assay: MgcRacGAP GTPase-activating activity inhibitors, confirmation, biochemical, ADP Hunter fluorescence, primary and confirmatory (AID 624330); conditions: MgcRacGAP-stimulated Rac1 GTP hydrolysis, at 30 µM, hits give high values, GST-tagged Rac1 F28L mutant substrate;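 further: fluorescence reports GDP produced by GAP-driven GTP hydrolysis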
Sequence (Q9H0H5 whole entry, looked up): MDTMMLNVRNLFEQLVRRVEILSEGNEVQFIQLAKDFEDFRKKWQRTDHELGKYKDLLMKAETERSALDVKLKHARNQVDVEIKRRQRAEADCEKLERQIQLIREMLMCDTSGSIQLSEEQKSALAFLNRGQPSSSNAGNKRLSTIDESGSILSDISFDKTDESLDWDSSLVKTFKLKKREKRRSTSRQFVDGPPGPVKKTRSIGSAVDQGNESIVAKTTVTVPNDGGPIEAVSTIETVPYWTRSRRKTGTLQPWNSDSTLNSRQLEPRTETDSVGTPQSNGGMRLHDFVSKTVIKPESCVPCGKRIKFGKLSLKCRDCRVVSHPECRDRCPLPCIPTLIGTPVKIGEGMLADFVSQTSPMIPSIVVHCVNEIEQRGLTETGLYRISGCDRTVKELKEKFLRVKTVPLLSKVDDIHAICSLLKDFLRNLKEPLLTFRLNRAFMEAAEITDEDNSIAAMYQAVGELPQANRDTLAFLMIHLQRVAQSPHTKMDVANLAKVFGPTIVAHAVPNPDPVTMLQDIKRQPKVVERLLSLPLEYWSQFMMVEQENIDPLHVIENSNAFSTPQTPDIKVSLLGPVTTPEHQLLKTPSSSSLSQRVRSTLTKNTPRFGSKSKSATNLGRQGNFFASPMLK

inhibition, inactive:
CC1(C)CC(=O)C2=C(C1)C(c1cn(-c3ccccc3)nc1-c1ccccc1)C(C#N)=C(N)O2 (centres undefined) 2.04%, Cc1cc(Br)cc(C)c1NC(=S)NC(=O)CC(C)C 7.74%, NC(N)=NS(=O)(=O)c1ccc(N/C=C/C(=O)c2ccc(Cl)c(Cl)c2)cc1 6.29%, COC(=O)[C@H](CCSC)NC(=O)Cn1cnc2c(OCc3ccccc3)ncnc21 5.04%, COc1ccc(OCC(=O)NNC(=O)c2ccc3c(=O)n4c(nc3c2)CCC4)cc1 8.67%, COc1ccc(S(=O)(=O)N2CCN(C(=O)c3ccco3)CC2)c(C)c1C 1.7%, O=C(O)c1cc(N2C(=O)C3C4C=CC(C4)C3C2=O)ccc1N1CCOCC1 (centres undefined) 4.85%, O=C(Nc1nccs1)C1CCCN1/C=C/C(=O)C(F)(F)F (centres undefined) -1.71%, C=CCNC(=O)c1n[nH]c2c1CC(C(C)(C)CC)CC2 (centres undefined) 8.27%, CCN(Cc1ccccc1)C(=O)C1CCC(CNc2c(N3CCOCC3)c(=O)c2=O)CC1 (centres undefined) 4.88%, C=CCN1CCN(C(=O)c2cc3c(s2)CCC(CC)C3)CC1 (centres undefined) 5%, COCCn1c(SCC(=O)Nc2ccc3c(c2)OCCO3)nc2c(c1=O)SC(C)C2 (centres undefined) 8.12%, CCN1C(=O)[C@H]2[C@@H](c3ccc(C)cc3)N3C(=O)N(c4ccc(OC)cc4)C(=O)[C@@]3(Cc3ccc(Cl)cc3)[C@H]2C1=O -2.48%, C/C(CC(=O)Nc1ccc2c(c1)OCCO2)=N\NC(=O)c1ccc([N+](=O)[O-])cc1Cl 9.05%, C/C(CC(=O)Nc1ccc(N(C)C)cc1)=N\NC(=O)c1ccc(Cl)cc1Cl 21.9%, Cc1ccc(-c2cc(C(=O)Nc3ccc(S(=O)(=O)Nc4onc(C)c4C)cc3)[nH]n2)c(O)c1 -1.18%, C#CCOCCOCCOCCNc1nc(N2CCOCC2)nc(N2CCN(C(=O)[C@H](Cc3ccc(O)cc3)n3cc([C@@H](N)C(C)CC)nn3)CC2)n1 (some centres undefined) 8.21%, CCN(Cc1ccncc1)Cc1c(O)ccc2ccccc12 15.9%, COc1ccc(CN(C)Cc2c(O)ccc3ccccc23)cc1 9.58%, COc1cccc(CN(C)Cc2c(O)ccc3ccccc23)c1 3.54%, CN(C)Cc1c(O)ccc2ccccc12 7.54%, COc1ccc(/C(N)=N/OC(=O)Cc2cccs2)cc1 5.03%, CCOC(=O)C(N=Nc1nn[nH]n1)C(C)=O (centres undefined) 14.3%, CC(=O)Nc1c(F)cc(Br)cc1F 7.06%, COCCN(C(=O)c1ccccc1)c1nnc(-c2cccnc2)s1 3.74%, C=CCn1c(=O)/c(=C/c2ccc(Cl)cc2)s/c1=C(\C#N)c1nnc2n1CCCCC2 0.47%, C=CCn1c(=O)/c(=C/c2ccc(Cl)cc2)s/c1=C(/C#N)c1nnc2n1CCCCC2 3.92%, CN1CCN(Cc2nnc(-c3ccccc3)o2)CC1 7.8%, CC1=CC(C2CC(=O)N(c3ccc(C)cc3)C2=O)CC2C(=O)N(c3ccc(C)cc3)C(=O)C12 (centres undefined) 1.51%, Cn1cc(Br)c(-c2cccc(N3C(=O)CC(C)(C)CC3=O)c2)n1 9.36%, Cc1cccc(-n2nc3c(c2NC(=O)CCCl)CSC3)c1 9.59%, Cc1ccc(-n2ncc(C(=O)Nc3cc(Cl)cc(Cl)c3)c2C2CCNCC2)cc1C 10.4%, COc1ccc(CSc2nncn2N)cc1[N+](=O)[O-] 2.61%, CC(=O)c1ccc(NC(=S)N2CCCC(CO)C2)cc1 (centres undefined) 9.07%, OCC1CCCN(C(=S)Nc2ccc(Oc3ccccc3)cc2)C1 (centres undefined) 11.8%, Cc1ccccc1NC(=O)c1cccc2c1C(=O)N(C1CCCCC1)C2 6.92%, COc1cc2ccc(NC(C)=O)cc2cc1OC -17.4%, CCCC(=O)Nc1cc(OC)c(OC)cc1C(=O)O 0.59%, COc1cc(NC(=O)c2cnc(NCc3ccccc3)nc2C)cc(OC)c1OC 10.3%, COc1cc(Cc2nccc3cc(OC)c(OC)cc23)c(NC(C)=O)cc1OC 8.79%, CCOC(=O)[C@@H]1[C@H]2COc3ccccc3[C@@H]2N2C(=O)N(c3cccc(Cl)c3)C(=O)[C@@]12C 7.95%, O=C(CCC(=O)Nc1ccc(F)cc1)N/N=C/c1cccnc1 7.44%, Cc1ccnc(NS(=O)(=O)c2ccc(NC(=O)c3snnc3C)cc2)n1 15.1%, c1ccc2c(c1)CCN(CCCNc1nc3ccccc3n3cnnc13)C2 5.26%, Cc1ccc(S(=O)(=O)Nc2nc(C)cc(NN)n2)cc1 0.61%, COc1cc(C)nc(NS(=O)(=O)c2ccc(C)cc2)n1 5.36%, COC(=O)c1ccsc1NC(=O)c1ccc2c(c1)OCCO2 0.64%, O=C(CCCN=C1NS(=O)(=O)c2ccccc21)OCC(=O)c1ccc(F)cc1 3.32%, Cc1cc(C(F)F)nn1CC(=O)NCc1ccc(Cl)cc1Cl 6.89%, COc1cc2[nH]c(=S)n(CCCN3CCOCC3)c(=O)c2cc1OC 12.7%, CCCSc1nc2cc(OC)c(OC)cc2c(=N)n1CCCN1CCOCC1 20.6%, Fc1cc2[nH]c(=S)[nH]c2c(Br)c1N1CCSCC1 8.85%, O=C(N/N=C/c1cccc(O)c1)c1csc2ccccc12 -6.14%, Cc1ccc(/C=N/NC(=O)c2csc3c2CCCC3)cc1 7.82%, O=C(N/N=C/c1ccccc1)c1cccc2ccccc12 7.64%, O=C(N/N=C/c1cccc(F)c1)c1csc2c1CCCC2 11.6%, C/C(=N\NC(=O)c1csc2ccccc12)c1ccc(O)cc1 26.2%, O=C(N/N=C/c1ccccc1O)c1cccc2ccccc12 11.8%, Cc1cc(S(=O)(=O)N2CC(=O)N(CCc3ccccc3)C(=O)C2)ccc1F 12.6%
